Measurements from PubChem BioAssay (Tox21).
Unmarked numbers belong to inactive results. Where a call stands in place of a potency, no number is given. Calls of active or inactive are those of the source. Calls follow the shape of the full dose curve.

Assay: G protein-coupled receptor (GPCR) small molecule agonists, calcium flux assay: HEK293 wild type cell line counter screen (AID 1920065)
Settings: HEK293 WT calcium flux, fluorescence, agonist mode; series mostly up to 57.6 µM
Source text: U.S. Tox21 Program National Center for Advancing Translational Sciences [NCATS] Division of Preclinical Innovation [DPI] U.S. Environmental Protection Agency [EPA] National Institutes of Environmental Health Sciences [NIEHS] National Toxicology Program [NTP] U.S. Food and Drug Administration [FDA] Assay overview: The increased intracellular calcium release that occurred upon G protein-coupled receptor (GPCR) activation led to the frequent use of calcium flux assays to detect GPCR activation. For the purpose of studying and screening compounds that may activate GPCR, receptor-overexpressing models were typically generated using Hek293 wild-type (WT) cells. In order to eliminate the compounds that may have induced calcium release for non-specific activation, a counter-assay utilizing calcium flux on Hek293 WT cells was performed. The data were formulated in order to serve as a control for any calcium flux detection utilizing Hek293 cells with either GPCR overexpression or gene modification. The procurement of Hek293 WT cells from ATCC. Fluorescence intensity can be utilized to determine the activation of the compound in a calcium flux assay. As a counter control, this cell line was utilized to screen the Tox21 10K compound library.
Assay Protocol Summary: Hek293 cells were dispensed at 1500cells/4uL/well in 1536-well black wall/clear bottom plates using a multidrop dispenser. After the assay plates were incubated at a 37 C/5% CO2 incubator for 18 hours, 4 uL of Calcium Dye Solution was added to each well. The plates were incubated at 37 C for 1 hour. For agonist mode, 23 nL of compounds dissolved in DMSO, positive control (ATP) or DMSO only was transferred to the assay plate by a pin tool station. The fluorescence intensity in the plates was measured using FDSS 7000EX kinetic plate reader with a filter set of Ex/Em=480/540 for 3 min at 1 sec intervals. Each test compound was measured at 15 concentrations and in triplicates.

Compound	Potency	activation
OP(O)c1ccccc1	inactive	
CC1(C)CN=C(NN=C(/C=C/c2ccc(C(F)(F)F)cc2)/C=C/c2ccc(C(F)(F)F)cc2)NC1	inactive	
Cc1cc(=O)[nH]o1	inactive	
Nc1ccccc1C(=O)Oc1ccc2ccccc2c1	inactive	
CC(C1CC1)C(O)(Cn1cncn1)c1ccc(Cl)cc1 (stereo not given)	inactive	
CN(C)c1ccc(N=Nc2ccccc2)cc1	inactive	
C[N+](C)(C)CCOC(=O)C(O)(c1ccccc1)c1ccccc1	inactive	
N#CCCSCCC#N	inactive	
CCC#N	inactive	
CCS(=O)(=O)CCSP(=O)(OC)OC	inactive	
O=S(=O)(Cl)c1ccccc1	inactive	
CCCCP(CCCC)CCCC	inactive	
Oc1cccc(Cl)c1	inactive	
CCCCCCBr	inactive	
[Cl-].[Cl-].[Cl-].[Yb+3]	inactive	
CCC1(CC)C(=O)N=C(O)NC1=O	inactive	
CCCCC(CC)COC(=O)c1ccccc1C(=O)OCC(CC)CCCC (stereo not given)	inactive	
ClCBr	inactive	
Oc1c(Cl)c(Cl)cc(Cl)c1Cl	inactive	
C[C@H]1CNCCc2ccc(Cl)cc21	inactive	

Compound	Potency	activation
c1ccc2c(c1)OCC(C1=NCCN1)O2 (stereo not given)	inactive	
Oc1cc(Cl)cc(Cl)c1	inactive	
CCCCC/C=C\C/C=C\C/C=C\C/C=C\CCCC(=O)NCC(=O)O	inactive	
CCOP(=O)(SC(C)CC)N1CCSC1=O (stereo not given)	inactive	
CN	inactive	
Cc1cc(C)c(C(=O)P(=O)(C(=O)c2c(C)cc(C)cc2C)c2ccccc2)c(C)c1	inactive	
CCSC(C)CC1CC(=O)C(/C(CC)=N/OC/C=C/Cl)=C(O)C1 (stereo not given)	inactive	
CCOP(=S)(NC(C)C)Oc1ccccc1C(=O)OC(C)C (stereo not given)	inactive	
O=C1C=CC(=O)c2ccccc21	inactive	
CC(=O)[O-].CC(=O)[O-].[Hg+2]	inactive	
CC[N+]1(C)CCCC(OC(=O)C(O)(c2ccccc2)c2ccccc2)C1 (stereo not given)	inactive	
CCC(Cl)CCl (stereo not given)	inactive	
CC(N)=S	inactive	
NCC(CC(=O)O)c1ccc(Cl)cc1 (stereo not given)		0.685% [at 0.217 µM]
COC(=O)N(C(=O)N1COC2(C(=O)OC)Cc3cc(Cl)ccc3C2=N1)c1ccc(OC(F)(F)F)cc1 (stereo not given)	inactive	
ClCc1ccc(Cl)cc1Cl	inactive	
COP(=S)(Oc1cc(Cl)c(Br)cc1Cl)c1ccccc1 (stereo not given)	inactive	
O=C(C(Cl)(Cl)Cl)C(Cl)(Cl)Cl	inactive	
COc1ccc(C(=O)N2CCCC2=O)cc1	inactive	
CCCCOCN(C(=O)CCl)c1c(CC)cccc1CC	inactive	
